Screens: PubChem BioAssay, National Center for Advancing Translational Sciences (NCATS)
12-LOX inh = inhibitors of human 12S-lipoxygenase ALOX12. P18054. purified 12hLO, xylenol orange hydroperoxide absorbance. Potency, µM (series often up to 108 µM), without a hit: at the top dose activity change, negative = inhibition, usual class: inhibitors. hit rate 1.1% among 580,000. AID 1671190; note: % is set by controls: 0 for no effect and ±100 for the full control effect
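Purified human 12hLO (150 nM final) in 25 mM Hepes, 0.01% Triton X-100, pH 7.0 was preincubated 15 min at room temperature with compound. Then 40 uM arachidonic acid was added, 30 min. Hydroperoxide was read by Fe-XO absorbance ratio 573/405 nm.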
BAZ2B inh = inhibitors of human BAZ2B bromodomain; AlphaScreen BAZ2B-H3K14Ac peptide displacement; Potency, µM (highest dose often 114 µM), for inactives: top-dose activity change, negative = inhibition, actives largely listed as inhibitors; hit rate 4.4% among 360,000; note: % is set by controls: 0 for no effect and ±100 for the full control effect; nearly all actives have a fitted effect of over 60% in size
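Compounds, titrated to a top concentration of 110 uM, were incubated 30 min at room temperature with preformed BAZ2B/acetyl-K14 H3 peptide complex (50 nM each). Proximity signal was measured by AlphaScreen after 20 min with beads.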
HP1b binding inh = inhibitors of HP1-beta chromodomain binding to methylated histone tails | AlphaScreen HP1-beta / biotin-H3K9me3 peptide binding | Potency, µM (series often up to 114 µM), inactives show at the top dose activity change, negative = inhibition, most hits filed as inhibitors | hit rate 0.56% among 390,000; note: nearly all actives have a fitted effect of over 70% in size
Target sequence (P83916 whole entry, looked up): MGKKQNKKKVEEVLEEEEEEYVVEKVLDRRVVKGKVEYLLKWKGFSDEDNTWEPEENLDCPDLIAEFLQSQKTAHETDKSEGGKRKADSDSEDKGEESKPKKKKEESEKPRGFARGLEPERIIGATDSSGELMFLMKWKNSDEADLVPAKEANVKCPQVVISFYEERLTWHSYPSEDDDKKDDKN
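AlphaScreen: HP1-beta (50 nM) preformed 30 min with biotin-H3(1-18)K9me3 peptide (50 nM) in PBS pH 7.4, 0.01% Tween-20. Compound added for 30 min at RT, then streptavidin donor/nickel chelate acceptor beads (10 ug/mL) for 30 min.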
JMJD2A Tudor inh = blocks the human JMJD2A Tudor domain | hit rate 4.4% among 390,000 | Potency, µM (series often up to 114 µM), without a hit: at the highest dose activity change, negative = inhibition, actives largely listed as inhibitors | AID 504339 | AlphaScreen JMJD2A-Tudor / H3K4me3 peptide binding; note: % is set by controls: 0 for no effect and ±100 for the full control effect; nearly all actives have a fitted effect of over 50% in size
Sfp inh = blocks B. subtilis Sfp PPTase activity | Q9F4F7 | Biochemical Sfp PPTase activity, qHTS | Potency, µM, inactives show largest response in the series, negative = inhibition, usual class: inhibitors | hit rate 3.5% among 310,000;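 note: the enzyme is Sfp with the accession as filed and its product quenches rhodamine fluorescence; 0% = enzyme reaction without inhibitor and -100% = no enzyme wells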
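Buffer: 50 mM Hepes-Na pH 7.6, 10 mM MgCl2, 0.01% Nonidet P-40, 0.01% BSA. Enzyme 15 nM, pre-exposed to compound 15 min; substrates then added and fluorescence change tracked over 30 min.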
G9a inh = blocks human histone lysine methyltransferase G9a; Q96KQ7; G9a H3K9 monomethylation, AlphaScreen, 2 h; Potency, µM (top dose mostly 102 µM), inactives show at the top dose activity, negative = inhibition, actives largely listed as inhibitors; hit rate 8.8% among 350,000; AID 504332; note: % is set by controls: 0 for no effect and ±100 for the full control effect; nearly all actives have a fitted effect of over 75% in size
Target sequence (Q96KQ7 913-1193 limits assumed): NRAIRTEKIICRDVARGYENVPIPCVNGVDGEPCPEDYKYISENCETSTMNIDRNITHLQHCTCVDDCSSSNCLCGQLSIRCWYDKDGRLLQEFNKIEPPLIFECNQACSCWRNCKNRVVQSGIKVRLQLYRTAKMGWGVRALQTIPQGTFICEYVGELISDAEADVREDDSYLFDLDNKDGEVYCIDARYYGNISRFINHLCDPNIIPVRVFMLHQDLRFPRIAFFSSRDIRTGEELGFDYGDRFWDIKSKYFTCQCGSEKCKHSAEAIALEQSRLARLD
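Readings reflect AlphaScreen signal from monomethyl-H3K9 antibody detection. HMT at 20 nM; substrate b-H3K9 500 nM; cofactor SAM 20 uM; 2 h RT reaction; compounds tested as titrations in qHTS with 15 min preincubation.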
An asterisk follows results filed as active; ? = inconclusive; nt = no result given; [ ] = another dose, or the depositor's remark. In the library only some 8.7% were active in any assay of this set; here they are far more common. Calls come from the whole dose curve; as a rule, active = well fitted curve in the direction sought with a large enough effect; inconclusive = small, poorly fitted or top-dose-only effect, or another doubt; inactive = no such curve, though single readings can be large; an effect the other way counts as inactive or inconclusive. Potency is the fitted concentration of half-maximal effect.

SMILES	12-LOX inh	BAZ2B inh	HP1b binding inh	JMJD2A Tudor inh	Sfp inh	G9a inh
COc1ccc(CCC(=O)N2CCN(C(=O)c3nnn4c3COC(c3ccc(C)cc3)C4)CC2)cc1 (centres undefined)	18%	nt	nt	nt	nt	nt
Fc1cccc(Nc2nc(NCc3ccco3)nc3c2cnn3-c2ccccc2)c1	-19%	nt	nt	nt	nt	nt
COc1ccc(NC(=O)CCc2c(C)c3ccc(O)c(C)c3oc2=O)c(OC)c1	19%	nt	nt	nt	nt	nt
C=C(C)C(=O)Nc1ccc2c(c1)OCCOCCOCCO2	0%	11µM*	13µM*	18µM*	5%	10µM*
O=C(O)COc1ccc(-c2nccc3c2C(=O)N(Cc2cccc(C(F)(F)F)c2)CC(COc2cccnc2)O3)cc1 (centres undefined)	46%	nt	nt	nt	nt	nt
CCOC(=O)c1cc2c(ccn2C)n1Cc1cc(C)ccc1C	13%	50µM*	?	25µM*	-10%	50µM*
COc1cc(C)nc(NCc2ccccc2)n1	0%	8%	16%	-14%	-3%	-22%[12.7 µM]
Cc1ccc(/C([O-])=C(/C(=S)NCc2ccco2)[n+]2ccccc2)cc1	nt	-33%	nt	nt	?	2.5µM*
O=C(O)/C=C/C(=O)NCc1csc2ccccc12	25µM*	-2%	32%	-7%	-1%	nt
OCC1(Cc2ccccc2)CCN(Cc2ccc(-c3ccco3)cc2)CC1	-18%	-35%	-20%	-35%	?	?
CC1CCc2c(sc(NC(=O)CCC(=O)O)c2C(=O)NC2CC2)C1 (centres undefined)	7%	-36%	?	?	8.9µM*	8.9µM*
CN1CCC(OC2CCN(S(=O)(=O)c3ccc(F)cc3F)CC2)CC1	47%	nt	nt	nt	nt	nt
O=C1NC(=S)SC1=C1CCCCCC1	?	?	10%	-19%	35µM*	?
O=C(c1cc2cc(Br)ccc2oc1=O)N1CCN(S(=O)(=O)c2ccccc2)CC1	7%	nt	nt	nt	nt	nt
Cn1c(=O)[nH]c(=O)c2c1nc(SCCO)n2Cc1cccc(Br)c1	-29%	nt	nt	nt	nt	nt
CCOC(=O)c1oc2cc(O)ccc2c(=O)c1-c1ccc(Br)cc1	-2%	nt	nt	nt	nt	nt
CC(C)c1nn2c(=O)cc(CN3CCN(c4ncccn4)CC3)nc2s1	-11%	nt	nt	nt	nt	nt
O=C(Cn1ccc2ccc(Br)cc21)NCCCO	31%	nt	nt	nt	nt	nt
Cc1ccc(CN2CCN(/N=C/c3ccc(Cl)c([N+](=O)[O-])c3)CC2)cc1	-4%	14µM*	?	45µM*	3%	14µM*
CCOCc1nc(C2CCCN(C(=O)c3cnccn3)C2)no1 (centres undefined)	32%	nt	nt	nt	nt	nt
Cc1ccc(-c2nn(CCC#N)cc2C=C(C#N)C#N)cc1	-9%	-3%	38%	-5%	-14%	9%[59 µM]
CCOC(=O)c1oc2cc(OCC(N)=O)ccc2c(=O)c1-c1ccc(Br)cc1	-19%	nt	nt	nt	nt	nt
Cc1ccc(C(CCN(Cc2ccccc2)C(=O)c2ccco2)c2ccco2)cc1 (centres undefined)	?	32µM*	-5%	20µM*	40µM*	50µM*
COc1ccc(N2C(=O)CC(N3CCN(c4ccc(S(C)(=O)=O)cc4)CC3)C2=O)cc1 (centres undefined)	18%	1%	12%	-18%	15%	32µM*
O=C(COc1ccccc1)N1CC(F)(F)C[C@H]1c1nnc(C2CC2)o1	25%	nt	nt	nt	nt	nt
SMILES	12-LOX inh	BAZ2B inh	HP1b binding inh	JMJD2A Tudor inh	Sfp inh	G9a inh
O=S(=O)(CCN1CCN(c2ccc(O)cc2)CC1)c1ccccc1	14%	nt	nt	nt	nt	nt
Fc1ccccc1/C=N/Nc1nn[nH]n1	?	?	29%	79µM*	?	20µM*
CCOc1cc(/C=C/C(=O)c2ccc(OC)c(CN3CCOCC3)c2)cc(Br)c1O	-17%	?	-37%	?	-1%	45µM*
COc1ccc(COC(=O)c2[nH]c3c(c2C)C(=O)CC(c2ccc(OC)c(OC)c2)C3)cc1 (centres undefined)	2%	-4%	-3%	-18%	nt	-31%[59 µM]
Brc1ccccc1OCCCN1CCCCCC1	?	?	?	1µM*	-5%	56µM*
Cc1cc(C)c(/C([O-])=C(/C(=S)Nc2ccc(SC(F)F)cc2)[n+]2ccccc2)cc1C	?	22µM*	-22%	?	-25%	35µM*
COCc1cc(C)nc(OCC(=O)N/N=C/c2ccc(O)cc2O)c1C#N	1%	40µM*	44%	-34%	26%	28%
O=C(Nc1ccc(CN2CCOCC2)cc1)c1ccc(-c2cccc(Cl)c2)o1	-19%	?	-13%	-34%	-26%	18µM*
O=C(OC1Cc2c(O)cc(O)cc2OC1c1cc(O)c(O)c(O)c1-c1c(C2Oc3cc(O)cc(O)c3CC2O)cc(O)c(O)c1O)c1cc(O)c(O)c(O)c1 (centres undefined)	nt	nt	nt	nt	40µM*	nt
COC(=O)CC1C(=O)NCCN1C(=S)NC(=O)c1sc2ccccc2c1Cl (centres undefined)	?	?	12%	1%[11.4 µM]	79µM*	?
O=[N+]([O-])c1cc(S(=O)(=O)NC2=NCCCCC2)ccc1NCC1CCCCC1	1%	nt	-14%	45µM*	-3%	45µM*
Cc1c(C(=O)NNC(=O)c2csc(N3CCOCC3)n2)oc2ccc(Br)cc12	40µM*	nt	nt	nt	nt	nt
O=C(CCn1ccc2ccccc21)NC1CCCCCC1	4%	nt	nt	nt	nt	nt
Cc1nc(-c2c3n(c(=O)n(CC(=O)Nc4ccccc4Cl)c2=O)CCCCC3)no1	29%	nt	nt	nt	nt	nt
COc1cc(NC(=O)Cn2c(N3CCN(c4ccccc4)CC3)nc(C)cc2=O)cc(OC)c1	14%	nt	nt	nt	nt	nt
Cc1ccc2nc(C)c(C(=O)N3CCN(S(=O)(=O)c4cc(F)ccc4F)CC3)cc2c1	-7%	nt	nt	nt	nt	nt
Cc1cc(NC(=O)CN2CCC(O)CC2)nc2c1c(=O)oc1ccccc12	0%	2%	33%	-14%	nt	5%[59 µM]
COc1cc2c(cc1OC)C1O[C@](CCCCN3C(=O)c4ccccc4C3=O)(C2)Oc2c1c(=O)oc1ccc(F)cc21	nt	8.9µM*	nt	nt	-19%	?
C/C(=C(/CCO)SSC[C@@H]1CCCO1)N(C=O)Cc1cnc(C)nc1N	nt	nt	nt	nt	9%	-40%[21.5 µM]
COc1ccc(OC)c(CCNc2nccn(-c3ccc(C)c(C)c3)c2=O)c1	-12%	25µM*	?	56µM*	nt	16µM*
S=c1sc2c(s1)SC1c3ccccc3CC1S2 (centres undefined)	16µM*	nt	nt	nt	nt	nt
CCOc1ccc(NC(=O)NCc2nc(-c3ccc(OCC)cc3)oc2C)cc1	-13%	nt	nt	nt	nt	nt
Cc1ccsc1C(=O)N1C[C@@H](Oc2cccnc2)C[C@@H]1C(=O)N1CCOCC1	31%	nt	nt	nt	nt	nt
O=c1c2ccccc2nc(-c2cccs2)n1-c1cccc2ccccc12	-21%	-12%	12%	-18%	-12%	?
